This is a sample that favours compounds with a hit; in the whole collection about 6.7% have one here.
Pf_Dd2_growth = blocks growth of Plasmodium falciparum Dd2 parasites. activity change, % at 10 µM. P. falciparum Dd2 growth, SYBR Green, 72 h; stronger effect = lower value. 94,000 tested, 2.3% active; in the data active = activity change below about -80%; inconclusive = no clear call, values can overlap the other calls
T_cruzi_growth-1 = blocks T. cruzi growth in NIH3T3 culture; T. cruzi beta-gal in NIH3T3, GalScreen luminescence, 90 h; inhibition, % at 8.34 µM; 77,000 tested, 5.9% active;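 active = mean inhibition above about 93%, with at least 55% of replicates each passing it, limit read from the data, passing the limit was not always enough; inconclusive = only one of those two conditions holds; inactive = neither condition holds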
C_diff_HTS = blocks growth of Clostridium difficile; Clostridium difficile clinical isolate growth, OD600, 24 h; stronger effect = lower value; growth activity, negative = inhibition, % at 16 µg/mL (by protocol); 86,000 tested, 0.25% active;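 active = mean growth activity at or below -80% and every replicate also at or below -80%; inconclusive = mean at or below -80% but some replicate above -80%; inactive = mean growth activity above -80%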;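 also: 0% = DMSO wells and -100% = levofloxacin 16 µg/mL wells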
T_cruzi_growth-2 = blocks T. cruzi growth in NIH3T3 host cells; shares compounds with T_cruzi_growth-1; T. cruzi beta-gal in NIH3T3, GalScreen luminescence, 90 h; inhibition, % at 8.35 µM; 5,600 tested, 72% active; AID 651739;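 active = mean replicate inhibition above about 95% and at least 55% of replicates individually reaching it, limit read from the data; inconclusive = only one of the two criteria is met; inactive = neither criterion is met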
T_cruzi_growth-3 = blocks T. cruzi growth in NIH3T3 host cells; shares compounds with T_cruzi_growth-1; T. cruzi beta-gal in NIH3T3, GalScreen luminescence, 90 h; inhibition, % at 2.09 µM; 5,600 tested, 21% active;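 active = mean inhibition above about 95%, with at least 55% of replicates also reaching it, limit read from the data; inconclusive = meets just one of the two conditions; inactive = meets neither condition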;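 also: plate controls were neutral control median for no effect and positive control median for full effect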
3T3_cytotox = NIH/3T3 (mouse) viability loss; shares compounds with T_cruzi_growth-1; NIH/3T3 viability, CellTiter-Glo ATP luminescence, 90 h; cytotoxicity (signal decrease), % at 8.35 µM; 5,600 tested, 14% active;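 active = mean signal decrease across replicates above about 35% based on untreated-well scatter, with enough replicates individually passing, limit read from the data; inconclusive = no rule stated though some were filed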;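 also: 0% = median of neutral control wells and 100% = median of positive control wells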
3T3_cytotox_2 = kills mouse NIH/3T3 fibroblasts | shares compounds with T_cruzi_growth-1 | NIH/3T3 viability, CellTiter-Glo ATP luminescence, 90 h | inhibition, % at 24.9 µM | 5,600 tested, 56% active | AID 651744;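 active = mean loss of cell viability signal at or above a set limit, and enough replicates individually reaching it; inconclusive = meets only the mean limit or only the replicate share; inactive = meets neither condition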;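 also: 0% = median of neutral control wells and 100% = median of positive control wells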
Starred values were filed as active, the others as inactive; ? = inconclusive; . = not tested or not shown.

SMILES Pf_Dd2_growth T_cruzi_growth-1 C_diff_HTS T_cruzi_growth-2 T_cruzi_growth-3 3T3_cytotox 3T3_cytotox_2
COc1ccc(NC(=O)N(C)C[C@H]2OCCCC[C@@H](C)Oc3ccc(NC(=O)Nc4ccc(F)cc4)cc3C(=O)N([C@H](C)CO)C[C@H]2C)cc1 ? 100.1* 1.7 111.5* 39.7 -2.1 -4.8
CCCN1[C@@H]2c3ccc(-c4cccc(C(=O)N(C)C)c4)c(=O)n3C[C@@H]2[C@@H](CO)[C@@H]1C(=O)NCCOC 11.2 29.1 0.7 . . . .
C[C@@H]1CN([C@@H](C)CO)C(=O)c2cc(-c3ccc(F)cc3)cnc2O[C@H]1CN(C)C(=O)NC1CCCC1 -32.9 -57.1 8.5 . . . .
C[C@H](CO)N1C[C@H](C)[C@H](CN(C)C(=O)Nc2cccc3ccccc23)OCCCC[C@H](C)Oc2ccc(NC(=O)Nc3ccc(C(F)(F)F)cc3)cc2C1=O -29.4 10.4 -1.6 . . . .
COc1ccccc1-c1cn(CC[C@@H]2CC[C@@H](NC(=O)c3ccccc3F)[C@@H](CO)O2)nn1 -12.0 . -2.2 . . . .
C[C@@H]1CN([C@@H](C)CO)C(=O)c2cc(NS(=O)(=O)c3cn(C)cn3)ccc2O[C@@H](C)CCCCO[C@H]1CN(C)C(=O)c1ccncc1 9.7 16.7 -4.4 . . . .
C[C@@H]1CN([C@H](C)CO)S(=O)(=O)c2ccc(C#CC3CCCCC3)cc2O[C@H]1CN(C)C -58.7 84.4 26.3 . . . .
CO[C@@H]1CN(C)C(=O)c2cc(NS(C)(=O)=O)ccc2OC[C@H](C)N(C(=O)CN(C)C)C[C@@H]1C 13.3 72.1 5.4 . . . .
COc1ccc2c3c(n(C)c2c1)[C@H](CO)N(Cc1ccccc1OC)CC31CCN(C(=O)C2CC2)CC1 -71.4 . 1.9 . . . .
C[C@@H]1CN([C@@H](C)CO)C(=O)c2cccc(NC(=O)c3ccc(-c4nccs4)cc3)c2O[C@@H]1CN(C)Cc1ccc(C(F)(F)F)cc1 -78.2 ? . 110.9* 102.4* -55.8 7.2
CO[C@H]1CN(C)C(=O)c2cc(NS(=O)(=O)c3ccccc3C)ccc2OC[C@H](C)N(C)C[C@@H]1C -37.0 -20.9 . . . . .
C[C@@H]1CCCCO[C@@H](CN(C)Cc2ccc(C(F)(F)F)cc2)[C@@H](C)CN([C@@H](C)CO)C(=O)c2cc(N(C)C)ccc2O1 -16.2 96.7* 12.4 103.5* 35.9 13.4 28.4*
CCCC#Cc1ccc2c(c1)O[C@H](CN(C)C(=O)C1CC1)[C@@H](C)CN([C@H](C)CO)S2(=O)=O -26.9 71.6 3.2 . . . .
CC(C)CC#Cc1cnc2c(c1)C(=O)N([C@H](C)CO)C[C@@H](C)[C@@H](CN(C)S(=O)(=O)c1ccccc1)O2 -22.7 83.3 -5.1 . . . .
C[C@H]1CN([C@@H](C)CO)S(=O)(=O)c2ccc(C#CCN(C)C)cc2O[C@H]1CN(C)C(=O)C1CCC1 -6.6 105.0* 0.7 101.9* 91.3 -11.9 -2.5
COc1ccccc1NC(=O)N1CCCCN2[C@H](CO)[C@H](c3ccc(-c4cccc(F)c4)cc3)[C@@H]2C1 -70.8 114.5* -1.6 101.2* 109.5* 21.8 37.2*
C[C@@H]1CN([C@@H](C)CO)C(=O)c2cc(NC(=O)C3CCCCC3)ccc2O[C@H]1CN(C)Cc1ccc(Cl)c(Cl)c1 -6.6 97.0 -0.1 . . . .
CCNC(=O)[C@@H]1[C@@H](CO)[C@@H]2Cn3c(ccc(-c4ccccc4)c3=O)[C@@H]2N1C(=O)Cc1cccnc1 4.5 18.9 0.0 . . . .
COc1cccc(S(=O)(=O)N(C)C[C@H]2Oc3ncc(C#CC(C)C)cc3C(=O)N([C@@H](C)CO)C[C@H]2C)c1 -12.7 109.2* -6.9 81.9 70.2 22.9 49.0*
CCc1cnc(N2[C@H](C#N)[C@H](c3ccccc3)[C@H]2CO)s1 26.5 -6.9 -6.3 . . . .
C[C@@H]1CN([C@H](C)CO)S(=O)(=O)c2ccc(C3=CCCCC3)cc2O[C@H]1CN(C)Cc1cncnc1 9.5 43.3 -3.2 . . . .
Cc1ccc(S(=O)(=O)N(C)C[C@H]2OCCCC[C@@H](C)Oc3ccc(NC(=O)Nc4ccc5c(c4)OCO5)cc3C(=O)N([C@H](C)CO)C[C@@H]2C)cc1 -32.8 . . . . . .
C[C@@H]1CN([C@@H](C)CO)S(=O)(=O)c2ccc(Br)cc2O[C@H]1CN(C)C(=O)C1CCCCC1 -1.3 73.8 1.0 . . . .
COc1ccccc1C#Cc1ccc2c(c1)[C@@H]1[C@@H](CCN1C(=O)c1cccc(F)c1)[C@H](CO)N2 -60.7 . 39.8 . . . .
Cc1ccc(-c2ccc3c(c2)O[C@H](CN(C)Cc2ccccn2)[C@@H](C)CN([C@H](C)CO)S3(=O)=O)cc1 -40.5 91.1 -6.5 . . . .
SMILES Pf_Dd2_growth T_cruzi_growth-1 C_diff_HTS T_cruzi_growth-2 T_cruzi_growth-3 3T3_cytotox 3T3_cytotox_2
C[C@@H]1CN([C@@H](C)CO)C(=O)c2cc(NC(=O)NC3CCCCC3)ccc2O[C@@H](C)CCCCO[C@@H]1CN(C)Cc1ccncc1 -5.3 87.3 -7.6 . . . .
O=C(C1CCC1)N1CC[C@@H]2[C@H]1c1cc(-c3cccc(F)c3)ccc1N[C@@H]2CO 12.6 101.0* -13.7 104.6* 108.7* 12.1 73.9*
C[C@H]1CN([C@@H](C)CO)C(=O)c2cccc(NC(=O)Nc3cccc4ccccc34)c2O[C@@H]1CN(C)C(=O)Nc1ccccc1 -11.9 81.4 -1.0 . . . .
COC(=O)C[C@H]1CC[C@H]2[C@H](COc3ccc(NS(=O)(=O)c4ccc(F)cc4)cc3C(=O)N2C)O1 25.7 97.1* -8.5 27.6 1.6 -6.5 -3.4
O=C(c1cccc(F)c1)N1CCCCN2[C@H](CO)[C@@H](c3ccc(-c4ccc(F)cc4)cc3)[C@@H]2C1 13.1 103.6* 19.0 104.6* ? 18.7 106.0*
Cc1noc(C)c1NC(=O)N(C)C[C@H]1OCCCC[C@H](C)Oc2ccc(NC(=O)Nc3cccc4ccccc34)cc2C(=O)N([C@H](C)CO)C[C@@H]1C 4.9 16.9 2.6 . . . .
CN(C)C(=O)c1ccc(-c2ccc([C@@H]3[C@@H](C#N)N(C(=O)C4CC4)[C@H]3CO)cc2)cc1 -31.2 103.9* -19.1 99.2* ? 2.0 63.3*
C[C@@H]1CCCCO[C@H](CN(C)C(=O)Nc2ccccc2)[C@@H](C)CN([C@H](C)CO)C(=O)c2cc(NS(=O)(=O)c3ccc(Cl)cc3)ccc2O1 -51.6 63.4 -21.3 . . . .
C[C@@H]1CN([C@H](C)CO)C(=O)c2c(c3ccccc3n2C)-c2ccccc2CO[C@H]1CN(C)S(=O)(=O)c1ccc(F)cc1 -39.7 63.3 . . . . .
CN(C)CCCNC(=O)C[C@@H]1CC[C@H]2[C@@H](COC[C@H](O)CN2S(=O)(=O)c2ccc(F)cc2)O1 10.8 -17.5 . . . . .
Cc1ccc(S(=O)(=O)N(C)C[C@@H]2Oc3cc(C#CC4CCCC4)ccc3S(=O)(=O)N([C@H](C)CO)C[C@@H]2C)cc1 -28.8 124.7* 27.9 89.3 102.9* 7.1 4.4
CCC(=O)N1[C@@H](CO)[C@@H](c2ccc(-c3ccc(C#N)cc3)cc2)C12CN(C(C)=O)C2 -11.5 . -7.1 . . . .

Compound activity (PubChem BioAssay)
